Records with an inconclusive call do not appear. Activity calls are given as the source filed them. Calls follow the shape of the dose curve; as a rule, active = well fitted inhibition curve with a large enough effect; inconclusive = small, poorly fitted or top-dose-only effect; inactive = flat fitted curve, though single readings scatter.
Legend:
Experiment in all cases: qHTS profiling for inhibitors of Plasmodium falciparum proliferation (AID 504749); also: nearly all actives have a fitted effect of over 60% in size
Conditions in all cases: P. falciparum in erythrocytes, SYBR Green DNA, 72 h; series mostly up to 28.7 µM
CP265 = system: CP265
Summary of the method: (§1)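 Each compound contacts P. falciparum-infected red blood cells for 72 h at 37 C; lysis buffer (Tris, EDTA, saponin, Triton X, SYBR Green I) is added and fluorescence measured next morning; values normalized to controls.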

CP266 = system: CP266
Summary of the method: as §1

CP268 = system: CP268
Summary of the method: as §1

CP269 = system: CP269
Summary of the method: as §1

CP286 = system: CP286
Summary of the method: as §1

CP291 = system: CP291
Summary of the method: as §1

CP297 = system: CP297
Summary of the method: as §1

CP305 = system: CP305
Summary of the method: as §1

CP325 = system: CP325
Summary of the method: as §1

CP329 = system: CP329
Summary of the method: as §1

CP335 = system: CP335
Summary of the method: as §1

DFO2036 = system: DFO2036
Summary of the method: as §1

DIV14 = system: DIV14
Summary of the method: as §1

DIV17 = system: DIV17
Summary of the method: as §1

DIV30 = system: DIV30
Summary of the method: as §1

Dd2 = system: Dd2
Summary of the method: as §1

ECU = system: ECU
Summary of the method: as §1

HB3 = system: HB3
Summary of the method: as §1

ICS = system: ICS
Summary of the method: as §1

N140 = system: N140
Summary of the method: as §1

P93_24 = system: P93_24
Summary of the method: as §1

P94_40 = system: P94_40
Summary of the method: as §1

PAD = system: PAD
Summary of the method: as §1

PC15 = system: PC15
Summary of the method: as §1

PC26 = system: PC26
Summary of the method: as §1

SC27B = system: SC27B
Summary of the method: as §1

TAB109 = system: TAB109
Summary of the method: as §1

TAB113 = system: TAB113
Summary of the method: as §1

TAB165 = system: TAB165
Summary of the method: as §1

W2 = system: W2
Summary of the method: as §1

Measured: Potency
Potency is read from the fitted curve at half-maximal effect.

C/C=C\C[C@H](C)[C@H](O)[C@H]1C(=O)N[C@@H](CC)C(=O)N(C)CC(=O)N(C)[C@@H](CC(C)C)C(=O)N[C@@H](C(C)C)C(=O)N(C)[C@@H](CC(C)C)C(=O)N[C@@H](C)C(=O)N[C@@H](C)C(=O)N(C)[C@@H](CC(C)C)C(=O)N(C)[C@@H](CC(C)C)C(=O)N(C)[C@@H](C(C)C)C(=O)N1C
active: CP265 3.55 µM | CP266 10.7 µM | CP268 15.1 µM | CP269 6.01 µM | CP286 7.08 µM | CP291 10.7 µM | CP297 4.78 µM | CP305 6.01 µM | CP325 7.57 µM | CP329 6.01 µM | CP335 4.26 µM | DFO2036 2.51 µM | DIV14 6.75 µM | DIV17 8.49 µM | DIV30 13.5 µM | Dd2 5.01 µM | ECU 2.24 µM | HB3 7.08 µM | ICS 3.98 µM | N140 2.82 µM | P93_24 5.01 µM | P94_40 5.01 µM | PAD 3.55 µM | PC15 11.2 µM | PC26 6.75 µM | SC27B 2.82 µM | TAB109 3.55 µM | TAB113 3.55 µM | TAB165 4.47 µM | W2 1.9 µM

From PubChem BioAssay (NCATS)
